HT1080NT lethal – kills 2HG-producing HT-1080-NT fibrosarcoma cells | HT-1080-NT fibrosarcoma viability, CellTiter-Glo ATP luminescence, 48 h | Potency, µM (titrated, usually from 46.1 µM), without a hit: at the top dose activity, negative = less viability, actives largely listed as cytotoxic | 360,000 tested, 1.6% active | AID 686970;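 further: NT is the 2HG producing partner of a matched IDH1 knockdown line; potency means the concentration at half of the fitted maximal effect; 0% = DMSO-treated cells and -100% = media-only wells without cells; nearly all actives have a fitted effect of over 55% in size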
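Compounds were tested in concentration-response format on HT-1080-NT cells for 48 hours at 37 degrees C. Cell viability came from CellTiter-Glo luminescence; curves were classified by r2, response magnitude and activity.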
KB-V1 cytotox – KB-V1 MDR subline cytotoxicity. AID 1347076. KB-V1 MDR cells viability, CellTiter-Glo, 72 h. Potency, µM (doses to about 46.1 µM), most hits filed as cytotoxic. 400,000 tested, 3.4% active; further: potency means the concentration at half of the fitted maximal effect; nearly all actives have a fitted effect of over 60% in size
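Drug-selected KB-V1 cells, grown in DMEM lacking phenol red with 10% FBS, receive compound titrations; after three days at 37 degrees C, surviving cell ATP is quantified by CellTiter-Glo luminescence and responses normalized and curve-fitted.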
IL-1B inflam inh – inhibitors of inflammasome signaling (IL-1 beta secretion). THP-1 LPS/ATP IL-1B secretion, AlphaLISA, 16 h; stronger effect = lower value. activity change, % at 57.5 µM. 360,000 tested, 4.7% active. AID 743279; in the data active means activity change below about -50%; inconclusive means mostly about -30% to -49%
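Secreted IL-1B measured by AlphaLISA bead assay after 16 h compound exposure of THP-1 cells; compounds (final up to 57.5 uM) added 1 h before LPS (250 ng/mL) and ATP (1.25 mM) stimulation; lower signal means less secretion.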
HT1080 IDH1KD tx – HT-1080 IDH1 knockdown cell toxicity (counter line). Potency, µM (highest dose often 46.1 µM), for the others: top-dose activity, negative = toxicity, usual class: cytotoxic. HT-1080 IDH1 knockdown viability, ATP luminescence, 48 h. 360,000 tested, 2% active. AID 686971;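 further: potency means the concentration at half of the fitted maximal effect; 0% = DMSO wells and -100% = cell-free medium wells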
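CellTiter-Glo luminescence after 48 h compound exposure at 37 degrees C of IDH1-knockdown HT-1080 cells in 5% FBS RPMI. %Activity scaled between DMSO wells and cell-free media wells, with curves fitted and assigned curve classes.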
KB-3-1 tox – kills parental KB-3-1 adenocarcinoma cells. KB-3-1 viability, CellTiter-Glo ATP luminescence, 72 h. Potency, µM (doses to about 46.1 µM), hits mostly cytotoxic. 400,000 tested, 1.4% active. AID 1347075; further: potency means the concentration at half of the fitted maximal effect; nearly all actives have a fitted effect of over 60% in size
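KB-3-1 parental drug-naive adenocarcinoma cells in DMEM/10% FBS, incubated 72 h at 37 C with pin-transferred compounds across a concentration series. Viability by CellTiter-Glo luminescence; concentration-response curves fitted after normalization.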
Starred values were filed as active, the others as inactive; i = inactive; ? = inconclusive; nt = no result shown; ! = not confirmed by another sample; [ ] = dose if it differs, or a comment. Most compounds without a hit are left out; they make up all but 8.8% or so of the library. Unless noted, the call rests on the fitted dose curve; in most records, active means well fitted curve in the direction sought with a large enough effect; inconclusive means small, poorly fitted or top-dose-only effect, or another doubt; inactive means no such curve, though single readings can be large; an effect the other way counts as inactive or inconclusive. Unless noted, on the % scale 0 is the no-effect control and ±100 the full control effect.

SMILES	HT1080NT lethal	KB-V1 cytotox	IL-1B inflam inh	HT1080 IDH1KD tx	KB-3-1 tox
CCC1CCCCN1S(=O)(=O)c1ccc2c(c1)CCN2C(=O)C1CCC1 (configuration not stated)	?	?	-15.0	?	i
Cc1ccc(NS(=O)(=O)c2cc(NC(=O)c3ccc4c(c3)NC(=O)CS4)ccc2C)c(C)c1	?	i	-115.5*	?	?
CCOc1cccc(C(=O)Nc2ccccc2N2CCN(C(=O)C(C)C)CC2)c1	7.6%	?	-53.1*	-1.7%	i
O=C(c1ccccc1)N1CCN(C(=O)N2CCOCC2)CC1	0.5%	i	-6.2	1.9%	i
CC(/C=C/c1ccccc1)=N\NC(N)=S	2.6%	18.4µM*	0.0	-13.9%	?
CCCSc1ccc(-c2nn(-c3ccccc3)cc2/C=C(/C#N)C(=O)N2CCOCC2)cc1	-4.9%	23.1µM*	?	-5.1%	?
CN(Cc1ccccc1)C(=O)COC(=O)c1cc(NS(=O)(=O)c2cccs2)ccc1O	-2.1%	i	26.2	?	i
COc1ccc2nc(NC(=O)CCn3cccc3)sc2c1	-23.4%	18.4µM*	-5.5	?	i
CO/N=C(/C)CCS(=O)(=O)c1ccccc1	-1.0%	i	14.6	7.7%	i
COc1ccccc1C(=O)N1CCN(c2cccc(C(F)(F)F)c2)CC1	14.6µM*	2.91µM*	-2.0	9.2µM*	5.17µM*
CN(C)C(=O)c1ccc(NC(=O)c2ccccc2Sc2ccccc2C#N)cc1	-5.5%	?	-4.7	3.4%	i
Cc1ccc(CNC(=O)C(=O)NCC(c2cccs2)S(=O)(=O)c2cccs2)cc1 (configuration not stated)	nt	i	nt	nt	i
N#Cc1c(-c2ccc(Cl)cc2)ccn2nc(C3CCCCC3)nc12	6.7%	i	10.5	14.5%	i
O=C(NCCC1=CCCCC1)C(=O)NCC(c1ccco1)N1CCN(c2ccccc2)CC1 (configuration not stated)	4.7%	?	30.3	0.1%	i
COc1cc(SC)ccc1C(=O)Nc1ccccn1	-1.8%	i	-18.9	8.2%	i
O=C(O)c1ccc(CNC(=O)C2CCN(S(=O)(=O)c3cccs3)CC2)cc1	1.4%	i	21.2	0.6%	i
O=C(NCCc1ccccc1)c1coc(=O)c(Br)c1	20.6µM*	?	-98.8*	23.1µM*	?
Cc1nn(S(=O)(=O)c2ccccc2)c(C)c1S(=O)(=O)N1CCOCC1	12.8%	i	-0.8	14.8%	i
CCN(CC(=O)Nc1ccccc1C(F)(F)F)C(=O)c1ccc(NC(=O)c2cccs2)cc1	-0.5%	i	-17.0	6.8%	i
CCOc1ccccc1CNS(=O)(=O)c1ccc2[nH]c(=O)ccc2c1	nt	?	nt	nt	i
O=C(Oc1ccc(-c2nnco2)cc1)c1ccc(Br)o1	-4.5%	i	0.3	-4.5%	i
O=C(CCN1C(=O)/C(=C\c2ccccc2F)SC1=S)N1CCCCC1	-2.7%	?	?	0.3%	10.3µM*
CCCc1cc(=O)[nH]c(SCC(=O)N2N=C(c3ccc(Cl)cc3)CC2c2ccco2)n1 (configuration not stated)	1.6%	20.6µM*	?	-4.6%	?
O=C(Nc1cccc(O)c1)c1noc2c1CCc1ccccc1-2	-25.8%	23.1µM*!	-83.3*	-28.5%	i
Fc1cccc(NC(=S)NCc2ccc(Cl)cc2)c1	6.8%	?	-15.2	16.5%	i
SMILES	HT1080NT lethal	KB-V1 cytotox	IL-1B inflam inh	HT1080 IDH1KD tx	KB-3-1 tox
Cc1ccc(S(=O)(=O)N2[C@@H](CO)CO[C@H]2CC(=O)c2ccc(F)cc2)cc1	1.4%	i	-6.3	-1.5%	i
Cn1c(=O)c2[nH]c(CSCc3ccccc3)nc2n(C)c1=O	10.6%	i	0.0	14.9%	i
O=C(NC1CCCC1)C(C1CC1)n1c(-c2cc3ccccc3[nH]2)nc2ccccc21 (configuration not stated)	-17.9%	?	55.6	?	i
COc1ccc(Cl)cc1NC(=O)C(C)N1CCN(C/C=C/c2ccccc2)CC1 (configuration not stated)	?	i	-58.9*	?	i
CC1=C(C(=O)Nc2cc(C(=O)N(C)Cc3ccccc3)ccc2C)SCCO1	10.5%	i	-54.8*	2.7%	i
CCN1/C(=C/C(=O)c2ccco2)Sc2ccccc21	-13.1%	i	-14.2	-0.4%	i
Cn1c(N)c(C(=O)CSc2nn(-c3ccc(F)cc3)c(=S)s2)c(=O)n(C)c1=O	3.7%	i	8.7	1.6%	?
O=C(NN1C(=O)c2ccccc2NC1c1ccc([N+](=O)[O-])o1)c1ccc([N+](=O)[O-])cc1 (configuration not stated)	?	?	-103.8*	?	i
Cc1ccc(C(=O)/C=C/c2ccc3c(c2)OCO3)o1	?	i	-50.4*	?	i
COc1cc(-c2cc3nc(NCCOc4ccccc4)ccn3n2)cc(OC)c1OC	20.6µM*	16.4µM*	12.0	9.2µM*	?
Cc1cc(C(=O)CN2C(=O)C(=O)N(Cc3ccccc3)C2=O)c(C)n1Cc1ccccc1	0.9%	20.6µM*	-9.3	-4.6%	i
O=C1Nc2ccc([N+](=O)[O-])cc2OC1CCN1CCN(Cc2ccc3c(c2)OCO3)CC1 (configuration not stated)	-23.7%	i	-50.6*	-19.6%	i
CCCCCCCCN1C(=O)[C@H](CC(=O)NCCCC)C[C@@]2(C(=O)OC)CCCCC=C12	?	?	nt	?	i
Cc1cc(Nc2cccc(Cl)c2)nc(NCc2ccccc2)n1	?	i	-20.0	?	?
Cc1ccc(Cn2c(CCNC(=O)C(C)C)nc3ccccc32)cc1	nt	i	nt	nt	i
CCC(Sc1nc2ncccc2[nH]1)C(=O)N1CCOCC1 (configuration not stated)	-2.4%	i	-8.8	4.8%	?
CC1CCc2c(sc3nnn(CC(=O)Nc4ccccc4Cl)c(=O)c23)C1 (configuration not stated)	nt	i	nt	nt	i
CC(C)Sc1nc2c(c(=O)[nH]c(=O)n2C)n1Cc1ccc(Cl)cc1	-23.3%	i	-7.3	-20.0%	i
CC(=O)N/N=c1\sc2ccccc2n1C	2.3%	i	32.8	3.8%	i
COc1ccc2ccccc2c1CNC(C)c1ccccc1 (configuration not stated)	-26.7%	i	-55.2*	?	i
COc1ccccc1C(=O)NC(=O)COC(=O)CNC(=O)c1ccccc1F	0.8%	i	-10.1	9.2%	i
O=C(Nc1ccccc1N1CCN(C(=O)c2ccc(Cl)cc2)CC1)c1cccc(F)c1	-8.6%	i	-55.5*	-14.8%	i
CCS(=O)(=O)c1nc(S(=O)(=O)c2ccc(Cl)cc2)c(N2CCN(CCO)CC2)s1	2.9%	i	-16.9	-2.7%	i
CCS(=O)(=O)N1CCc2cc(C(=O)NC(C)c3ccccc3)ccc21 (configuration not stated)	nt	i	nt	nt	i

Screening data from PubChem BioAssay.
